Sampled rows, rich in hits. Any-hit rate of the full collection: about 1.3%.
SARS PLpro yeast = qHTS of Yeast-based Assay for SARS-CoV PLP. Potency, µM (series often up to 32.9 µM), for inactives: top-dose activity, positive = growth rescue, usual class: activators. S. cerevisiae expressing SARS-CoV PLpro, growth rescue. AID 485353, 2010. 0.19% of 330,000 active; calls by dose curve; also: 0% is about no effect; nearly all actives have a fitted effect of over 55% in size
AmpC detergent = qHTS Inhibitors of AmpC Beta-Lactamase (assay with detergent); Potency, µM (highest dose often 114 µM), inactives show at the highest dose activity change, negative = inhibition, usual class: inhibitors; P00811; 0.041% of 370,000 active; AmpC hydrolysis of nitrocefin, absorbance 480 nm, 0.01% Triton;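 also: 0% = no-compound wells and -100% = no-enzyme wells; nearly all actives have a fitted effect of over 25% in size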
Target sequence (P00811 whole entry, looked up): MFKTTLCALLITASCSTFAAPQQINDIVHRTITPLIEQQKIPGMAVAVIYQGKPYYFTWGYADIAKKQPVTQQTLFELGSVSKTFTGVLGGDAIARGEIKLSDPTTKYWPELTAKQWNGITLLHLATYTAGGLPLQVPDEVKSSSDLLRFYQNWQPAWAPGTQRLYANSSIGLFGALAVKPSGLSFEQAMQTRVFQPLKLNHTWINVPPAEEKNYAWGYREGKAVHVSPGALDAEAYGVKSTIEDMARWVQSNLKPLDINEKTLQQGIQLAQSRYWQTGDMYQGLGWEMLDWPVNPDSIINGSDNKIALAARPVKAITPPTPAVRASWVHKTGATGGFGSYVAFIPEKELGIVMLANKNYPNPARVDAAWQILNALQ
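AmpC (5.3 nM in the dispensed reagent) in 20 mM phosphate pH 7.0 with 0.01% (detergent screen) or 0.0001% Triton X-100 was preincubated with compounds for 15 min at room temperature. Nitrocefin was then added from an 800 uM solution, and hydrolysis was followed at 480 nm.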
AmpC inh no detg = qHTS Inhibitors of AmpC Beta-Lactamase (assay without detergent); AmpC nitrocefin hydrolysis, absorbance 480 nm, 0.0001% Triton; Potency, µM (doses to about 57.1 µM), without a hit: at the highest dose activity change, negative = inhibition, most hits filed as inhibitors; P00811; 0.52% of 330,000 active;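 also: plate controls were no compound for no effect and no enzyme for full effect; nearly all actives have a fitted effect of over 20% in size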
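AmpC (5.3 nM in the dispensed reagent) in 20 mM phosphate pH 7.0 with 0.01% (detergent screen) or 0.0001% Triton X-100 was preincubated with compounds for 15 min at room temperature. Nitrocefin was then added from an 800 uM solution, and hydrolysis was followed at 480 nm.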
VACV mCherry inh = qHTS for Stage-Specific Inhibitors of Vaccinia Orthopoxvirus: mCherry Reporter Primary qHTS | 0.63% of 310,000 active | Potency, µM (titrated, usually from 36.5 µM), inactives show top-dose activity change, negative = inhibition, usual class: inhibitors | Vaccinia virus mCherry reporter infection, fluorescence; calls by dose curve; tested in A549 cells; also: % is scaled to controls: 0 for no effect and ±100 for the full control effect; nearly all actives have a fitted effect of over 35% in size
VACV Venus inh = qHTS for Stage-Specific Inhibitors of Vaccinia Orthopoxvirus: Venus Reporter Primary qHTS; Vaccinia virus Venus reporter expression, fluorescence; Potency, µM (doses to about 36.5 µM), for the others: top-dose activity change, negative = inhibition, most hits filed as inhibitors; 0.46% of 330,000 active; AID 720580, 2013; calls by dose curve; tested in A549 cells; also: % is scaled to controls: 0 for no effect and ±100 for the full control effect; nearly all actives have a fitted effect of over 30% in size
An asterisk follows results filed as active; i = inactive; ? = inconclusive; . = not tested or not shown; [ ] = dose if it differs, or a comment. Unless noted, calls follow the shape of the dose curve; as a rule, active = well fitted curve in the direction sought with a large enough effect; inconclusive = small, poorly fitted or top-dose-only effect, or another doubt; inactive = no such curve, though single readings can be large; an effect the other way counts as inactive or inconclusive. Potency is read from the fitted curve at half-maximal effect.

SMILES | SARS PLpro yeast | AmpC detergent | AmpC inh no detg | VACV mCherry inh | VACV Venus inh
Cc1cnc(-n2ncc(C(=O)NC(C)(C)CO)c2-c2cccs2)nc1-c1ccc(F)cc1 | . | . | . | -6% | 0%
O=C(NCC1Cc2cccc(-c3nccs3)c2O1)c1ccnc(Cl)c1 (configuration not stated) | . | . | . | -10% | -25%
COc1ccc(CN2C(=O)NC(=O)/C(=C/c3cc(OC)c(OC)c(OC)c3)C2=O)cc1 | -1% | 1% | -26% | i | -4%
OC1(c2cccnc2)CCN(Cc2ccc3c(c2)CN(Cc2cccc(F)c2F)CCO3)CC1 | . | . | . | -16% | -2%
C[C@H](CO)N1C[C@H](C)[C@H](CN(C)Cc2cccc(C(F)(F)F)c2)OCc2ccccc2-c2c(n(C)c3ccccc23)C1=O | . | . | . | -21% | -7%
O=C(Nc1cccc(C(F)(F)F)c1)c1cc(-c2ccc(Cl)cc2)on1 | . | 21% | . | -4% | 6%
Cc1ccc(-n2nc3c(N4CCC(C(=O)NCc5ccccc5Cl)CC4)nnc(C)c3c2C)cc1 | . | 9% | . | ? | 10µM*
CC1(C)N=C(N)N=C(N)N1c1cccc(CC(=O)Nc2ccccc2)c1 | . | . | . | -26% | ?
COCC1CCCN(Cc2ccc3c(c2)CN(C(=O)c2ccc(-n4cccn4)cc2)CCO3)C1 (configuration not stated) | . | . | . | -12% | 4%
COc1ccc(CNC(=O)c2c(C)oc3c2C(=O)c2ccccc2C3=O)cc1 | -27% | ? | -6% | 7.1µM* | 8.9µM*
CCCOc1ccc(C(=O)Nc2ccc(S(=O)(=O)NC3=NCCCCC3)cc2)cc1 | 7% | 0% | 29% | 8.9µM* | ?
c1ccc(CCc2nnc3n2CCN(Cc2ccc4ccccc4n2)CC3)cc1 | . | . | . | -12% | -9%
C=C1C(=O)[C@@]23[C@H](O)C[C@@H]4C(C)(C)CC[C@H](O)[C@@]4(C)[C@@H]2CC[C@@H]1[C@H]3O | -5% | ? | 1% | ? | 2.5µM*
Clc1ccc(/C=C/c2nc3ccccc3[nH]2)c(Cl)c1 | -46% | -4% | 11µM* | . | .
Cc1cc2ccccn2c1C(=O)c1ccc(NN)c([N+](=O)[O-])c1 | 2% | 3% | -47% | 0.89µM* | ?
Cc1cc(Nc2ccc(Cl)cc2)nc(NCc2ccccc2)n1 | -10% | -11% | -1%[2.29 µM] | 11µM* | ?
Cc1cnc(C)c(-c2cccc3c2OC(CNC(=O)C2(c4ccc(Cl)cc4)CC2)C3)n1 (configuration not stated) | . | . | . | -10% | -5%
CCCCCn1c(Sc2nc3ccccc3s2)nc2c1c(=O)[nH]c(=O)n2C | 10% | -11% | 64% | 10µM* | 10µM*
CC(C)CCN(C)C1CCN(S(=O)(=O)c2ccc(F)cc2)CC1 | -2% | -12% | 10µM* | i | -14%
O=C(Nc1ccc(N2CCN(c3ncccc3C(F)(F)F)CC2)nc1)c1cccs1 | -5% | -1% | -5% | 14µM* | 20µM*
Cc1csc(NC(=O)CSc2nnc(-c3ccc(S(=O)(=O)N4CCCC4)cc3)o2)n1 | -2% | ? | -6% | 3.2µM* | 4.5µM*
COC(=O)[C@@H]1C[C@H](NC(=O)c2cc(C(F)(F)F)ccc2Cl)CN1Cc1cccc(O)c1 | . | . | . | -6% | 8%
COc1nc(-c2ccccc2)ccc1-c1noc(-c2ccccc2Br)n1 | . | 0% | . | -14% | -6%
O=C(COc1ccc2ccccc2c1)Nc1ccc(S(=O)(=O)N2CCCCCC2)cc1 | -2% | 1% | 18µM* | -24% | ?
O=C1CC(=O)CC(c2ccccc2)C1 | -6% | -6% | -31% | i | 7%
COc1ccc2c(c1)OC/C(=C/c1ccc(OC)c(OC)c1)C2=O | . | . | . | -13% | ?

Source: PubChem
